# Laboratory results: PubChem BioAssay (Tox21)
# A number with no mark means an inactive call. Results filed as inconclusive are left out. Entries that show only a call come without a potency. Active and inactive are the calls of the source. Unless noted, calls come from the whole dose curve.
# How the values were obtained:
# [1] = Nuclear factor erythroid 2-related factor 2/antioxidant responsive element (Nrf2/ARE) small molecule agonists: qHTS cell viability counter screen in human keratinocytes (AID 1919968; active = well fitted curve in the direction sought with a large enough effect in the repeat runs; an effect the other way counts as inactive or inconclusive; note: nearly all actives have a fitted effect of over 55% in size)
# Method in brief: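 KeratinoSens cells (HaCaT keratinocytes stably carrying an ARE-luciferase reporter) were seeded at 1,500 cells/well and rested 5 h at 37 C/5% CO2. They were then exposed to compounds in DMSO for 23 h. Viability was read by CellTiter-Fluor fluorescence after 1 h.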
# [2] = target: KiSS-1 receptor (Homo sapiens) (UniProt Q969F8); experiment: Human kisspeptin (KISS1R) small molecule agonists, calcium flux assay in KISS1R-HEK293 cells (AID 1920064; active = well fitted curve in the direction sought with a large enough effect in the repeat runs; an effect the other way counts as inactive or inconclusive)
# KiSS-1 receptor (Homo sapiens), sequence (Q969F8 whole entry, looked up): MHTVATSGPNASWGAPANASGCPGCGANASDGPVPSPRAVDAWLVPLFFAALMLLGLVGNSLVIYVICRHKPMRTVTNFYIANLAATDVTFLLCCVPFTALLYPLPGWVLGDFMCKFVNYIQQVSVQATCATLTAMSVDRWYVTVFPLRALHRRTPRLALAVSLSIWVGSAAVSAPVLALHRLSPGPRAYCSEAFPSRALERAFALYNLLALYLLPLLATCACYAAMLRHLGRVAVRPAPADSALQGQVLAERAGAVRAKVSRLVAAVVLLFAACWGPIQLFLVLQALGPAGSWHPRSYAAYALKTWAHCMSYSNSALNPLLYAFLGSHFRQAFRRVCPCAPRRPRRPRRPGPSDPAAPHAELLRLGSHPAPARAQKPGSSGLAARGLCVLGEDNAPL
# Method in brief: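 HEK293 cells stably expressing human KISS1R were plated 18 h at 37 °C, loaded with calcium dye for 1 h at 37 °C, then given compound by pin tool. Fluorescence (Ex/Em 480/540) was read kinetically for 3 min.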
# [3] = G protein-coupled receptor (GPCR) small molecule agonists, calcium flux assay: HEK293 wild type cell line counter screen (AID 1920065)
# Method in brief: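 Cells were plated and cultured 18 h at 37 C/5% CO2, then loaded with calcium dye for 1 h at 37 C. Compounds in DMSO were pin-transferred in agonist mode, and fluorescence (Ex/Em 480/540) was read kinetically for 3 min at 1 s intervals.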
# [4] = p53 small molecule agonists, cell-based qHTS assay with human liver microsomes (AID 1963577);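 note: p53 response element beta-lactamase reporter cells with liver microsomes plus NADPH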
# Method in brief: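 Reporter activation was measured by LiveBLAzer fluorescence intensity in p53RE-bla cells, which had been exposed to compounds for 16 h at 37 C alongside 0.5 mg/mL human liver microsomes and 0.5 mg/mL NADPH (final concentrations).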
# [5] = p53 small molecule agonists, cell-based qHTS assay with rat liver microsomes (AID 1963578)
# Method in brief: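 Compound in DMSO added to p53RE-bla cells 5 h post-plating; rat microsomes/NADPH 0.5 mg/mL final; 16 h, 37 C; LiveBLAzer 2 h RT.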
# [6] = p53 small molecule agonists, cell-based qHTS assay with human liver microsomes: qHTS cell viability counter screen (AID 1963579); note: nearly all actives have a fitted effect of over 45% in size; note: potency is the fitted concentration of half-maximal effect
# Method in brief: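 HLM-supplemented (0.5 mg/mL final) and NADPH-supplemented (0.5 mg/mL final) p53RE-bla cultures, 4,000 cells per well, were dosed with compounds in DMSO for 16 h at 37 C; luminescent ATP detection (CellTiter-Glo, 30 min, room temperature) quantified surviving cells.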
# [7] = target: 5-hydroxytryptamine receptor 2A (Homo sapiens) (UniProt P28223); experiment: 5-hydroxytryptamine receptor 2A (HTR2A) small molecule antagonists, cell-based qHTS assay (AID 1963586); note: nearly all actives have a fitted effect of over 45% in size
# 5-hydroxytryptamine receptor 2A (Homo sapiens), sequence (P28223 whole entry, looked up): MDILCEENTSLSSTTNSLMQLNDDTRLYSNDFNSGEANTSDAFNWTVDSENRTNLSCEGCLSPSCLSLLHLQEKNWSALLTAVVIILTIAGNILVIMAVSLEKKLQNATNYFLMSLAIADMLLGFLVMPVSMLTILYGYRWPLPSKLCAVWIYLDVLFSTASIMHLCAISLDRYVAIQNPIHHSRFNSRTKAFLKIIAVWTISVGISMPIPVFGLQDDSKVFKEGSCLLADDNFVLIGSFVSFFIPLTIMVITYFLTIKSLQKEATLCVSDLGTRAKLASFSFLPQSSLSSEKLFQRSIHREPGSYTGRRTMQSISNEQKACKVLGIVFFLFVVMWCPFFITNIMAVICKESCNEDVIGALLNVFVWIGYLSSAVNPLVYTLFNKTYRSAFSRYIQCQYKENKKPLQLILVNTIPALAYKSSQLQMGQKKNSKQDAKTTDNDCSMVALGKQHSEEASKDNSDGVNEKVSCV
# Method in brief: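 Antagonist-mode intracellular calcium assay: DOI (4 nM) added after 5 min compound pre-incubation at room temperature to dye-loaded HTR2A-CHO cells. Fluorescence followed for 3 min, sampled every second.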
# [8] = target: 5-hydroxytryptamine receptor 2A (Homo sapiens) (UniProt P28223); experiment: 5-hydroxytryptamine receptor 2A (HTR2A) small molecule agonists, cell-based qHTS assay (AID 1963587); note: nearly all actives have a fitted effect of over 30% in size
# Method in brief: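 Kinetic calcium-flux fluorescence (2 min, 1 sec intervals) after compound addition in agonist mode. HTR2A-CHO cells were cultured 18 h, then dye-loaded 1 h at 37 C.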
# [9] = target: Muscarinic acetylcholine receptor M1 (Homo sapiens) (UniProt P11229); experiment: Cholinergic receptor muscarinic 1 (CHRM1) small molecule antagonists, cell-based qHTS assay (AID 1963588); note: nearly all actives have a fitted effect of over 40% in size
# Muscarinic acetylcholine receptor M1 (Homo sapiens), sequence (P11229 whole entry, looked up): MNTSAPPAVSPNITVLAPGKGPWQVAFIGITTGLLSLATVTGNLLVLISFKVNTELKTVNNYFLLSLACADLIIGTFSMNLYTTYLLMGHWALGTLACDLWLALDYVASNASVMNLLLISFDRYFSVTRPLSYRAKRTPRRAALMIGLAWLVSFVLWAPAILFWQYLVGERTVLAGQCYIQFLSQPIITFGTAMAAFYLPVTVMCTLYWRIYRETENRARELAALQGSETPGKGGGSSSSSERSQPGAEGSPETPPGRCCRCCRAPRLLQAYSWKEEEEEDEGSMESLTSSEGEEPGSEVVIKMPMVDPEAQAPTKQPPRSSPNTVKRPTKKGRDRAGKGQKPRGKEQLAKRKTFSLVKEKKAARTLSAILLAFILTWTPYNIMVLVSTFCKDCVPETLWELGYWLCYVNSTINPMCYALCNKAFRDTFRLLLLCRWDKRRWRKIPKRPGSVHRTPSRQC
# Method in brief: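 CHRM1-CHO calcium-flux assay, antagonist mode. Cells were seeded 18 h, dye-loaded 1 h at 37 C and given compound for 5 min at RT, then acetylcholine was added at 50nM. FDSS fluorescence was read 3 min; 15 concentrations, three runs.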
# [10] = target: Muscarinic acetylcholine receptor M1 (Homo sapiens) (UniProt P11229); experiment: Cholinergic receptor muscarinic 1 (CHRM1) small molecule agonists, cell-based qHTS assay (AID 1963589); note: nearly all actives have a fitted effect of over 35% in size
# Method in brief: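 CHO cells stably expressing human CHRM1, seeded 18 h at 37 C/5% CO2, dye-loaded 1 h at 37 C, then given compound in agonist mode; intracellular calcium fluorescence read kinetically at 1 s intervals. Fifteen concentrations, three independent runs.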
# [11] = cAMP Responsive Elements (CRE) small molecule agonists, cell-based qHTS assay (AID 1963590)
# Method in brief: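 CRE-bla HEK 293T cells in DMEM with 10% dialyzed FBS, NEAA, pyruvate and 25 mM HEPES were plated 18 h at 37 C/5% CO2, then exposed to compounds in DMSO for 3 h before LiveBLAzer B/G FRET substrate addition.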
# [12] = target: Beta-2 adrenergic receptor (Homo sapiens) (UniProt P07550); experiment: Adrenergic beta2 receptor (ADRB2) small molecule antagonists, cell-based qHTS assay (AID 1963592); note: series mostly up to about 92 µM; nearly all actives have a fitted effect of over 50% in size
# Beta-2 adrenergic receptor (Homo sapiens), sequence (P07550 whole entry, looked up): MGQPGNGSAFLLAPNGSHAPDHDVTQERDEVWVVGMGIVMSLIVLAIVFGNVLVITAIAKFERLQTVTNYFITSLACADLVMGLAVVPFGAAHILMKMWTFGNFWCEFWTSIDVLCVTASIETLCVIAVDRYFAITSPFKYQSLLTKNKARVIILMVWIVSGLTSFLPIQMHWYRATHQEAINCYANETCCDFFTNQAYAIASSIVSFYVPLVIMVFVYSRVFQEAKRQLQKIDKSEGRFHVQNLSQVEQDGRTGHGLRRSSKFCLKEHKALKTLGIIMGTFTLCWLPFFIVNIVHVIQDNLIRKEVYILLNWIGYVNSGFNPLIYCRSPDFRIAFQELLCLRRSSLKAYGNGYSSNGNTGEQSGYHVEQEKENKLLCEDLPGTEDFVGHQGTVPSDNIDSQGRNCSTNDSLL
# Method in brief: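 Cells (CHO, stable ADRB2 overexpression) incubated 18-20hr at 37C; compounds added from DMSO; agonist mix (1nM isoproterenol, 100uM IBMX, 25uM Ro-20-1724) added; 0.5hr RT; d2-cAMP and anti-cAMP-cryptate added; 1hr RT; 665/615 nm read.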
# [13] = target: D(2) dopamine receptor (Homo sapiens) (UniProt P14416); experiment: Dopamine D2 receptor (DRD2) small molecule agonists, cell-based qHTS assay (AID 1963594); note: nearly all actives have a fitted effect of over 35% in size
# D(2) dopamine receptor (Homo sapiens), sequence (P14416 whole entry, looked up): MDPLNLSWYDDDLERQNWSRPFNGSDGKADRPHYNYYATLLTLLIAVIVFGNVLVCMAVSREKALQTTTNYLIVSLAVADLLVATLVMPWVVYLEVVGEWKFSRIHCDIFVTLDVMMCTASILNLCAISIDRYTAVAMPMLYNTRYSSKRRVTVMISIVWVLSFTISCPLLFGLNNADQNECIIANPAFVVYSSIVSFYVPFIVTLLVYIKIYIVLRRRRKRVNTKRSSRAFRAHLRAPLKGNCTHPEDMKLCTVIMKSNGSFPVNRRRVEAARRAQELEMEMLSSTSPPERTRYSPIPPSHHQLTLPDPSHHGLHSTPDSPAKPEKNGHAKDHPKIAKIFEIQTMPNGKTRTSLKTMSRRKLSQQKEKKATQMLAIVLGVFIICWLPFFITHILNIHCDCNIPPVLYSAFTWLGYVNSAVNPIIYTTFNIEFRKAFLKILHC
# Method in brief: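 cAMP accumulation in DRD2-HEK293 cells measured by HTRF after 1 h detection; compounds added 10 min before NKH477 (200nM […]) forskolin-analogue stimulation, 30 min at room temperature, with Ro20-1724 present at 0.1 mM final.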
# [14] = target: D(2) dopamine receptor (Homo sapiens) (UniProt P14416); experiment: Dopamine D2 receptor (DRD2) small molecule antagonists, cell-based qHTS assay (AID 1963595; active = well fitted inhibition curve with a large enough effect in the signal ratio in the repeat runs, with a control signal flat; the % refers to the signal ratio)
# Method in brief: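 Antagonism was scored as restored cAMP in HEK293-DRD2 cells. These cells were stimulated with 200 nM NKH477 and 12 nM quinpirole for 30 min at room temperature, in the presence of 0.1 mM Ro20-1724.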
# [15] = p53 small molecule agonists, cell-based qHTS assay with rat liver microsomes: qHTS cell viability counter screen (AID 1963580); note: nearly all actives have a fitted effect of over 45% in size
# Method in brief: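 HCT-116 p53RE-bla, 4,000 cells/well, 5 h pre-incubation; cpd + rat liver microsomes 0.5 mg/mL + NADPH 0.5 mg/mL (final); 16 h, 37 C; CellTiter-Glo, 30 min RT; luminescence.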
# [16] = p53 small molecule agonists, cell-based qHTS assay: qHTS cell viability counter screen (AID 1963581); note: nearly all actives have a fitted effect of over 45% in size; note: potency is the fitted concentration of half-maximal effect
# Method in brief: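 p53RE-bla HCT-116 cells were exposed to compounds for 16 h at 37 C; after the beta-lactamase FRET read in the same wells, CellTiter-Glo was added and luminescence (intracellular ATP) read after 30 min at room temperature.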
# [17] = p53 small molecule agonists, cell-based qHTS assay (AID 1963582; active = well fitted activation curve with a large enough effect in the signal ratio in the repeat runs, not every such curve was filed as active; the % refers to the signal ratio)
# Method in brief: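 p53RE-bla beta-lactamase reporter cells rested 5 h at 37 C/5% CO2, then received compounds in DMSO by pin transfer and were incubated 16 h at 37 C. LiveBLAzer B/G FRET substrate was loaded for 2 h at room temperature before fluorescence reading.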
# [18] = cAMP Responsive Elements (CRE) small molecule antagonists, cell-based qHTS assay (AID 1963591; active = well fitted inhibition curve with a large enough effect in the signal ratio in the repeat runs, not every such curve was filed as active; the % refers to the signal ratio)
# Method in brief: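 CRE-bla HEK293T cells were plated 18 h at 37 °C/5% CO2, pinned with compound in DMSO, then stimulated with NKH477 at 0.25 uM final for 3 h. LiveBLAzer B/G FRET substrate was added and plates incubated 2 h at room temperature.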
# [19] = target: Beta-2 adrenergic receptor (Homo sapiens) (UniProt P07550); experiment: Adrenergic beta2 receptor (ADRB2) small molecule agonists, cell-based qHTS assay (AID 1963593);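 note: CHO cells stably overexpressing human ADRB2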
# Method in brief: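 CHO cells stably over-expressing ADRB2 were plated overnight at 37C, then dosed with compounds plus a stimulation mix containing 100uM IBMX and 25uM Ro-20-1724 for 0.5hr at room temperature. cAMP was measured by HTRF competition, 1hr.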
Compound,Potency [1],outcome [2],outcome [3],Potency [4],Potency [5],Potency [6],Potency [7],Potency [8],Potency [9],Potency [10],Potency [11],Potency [12],Potency [13],Potency [14],Potency [15],Potency [16],Potency [17],Potency [18],Potency [19]
CCCCCCCC[Si](OCC)(OCC)OCC,inactive,inactive,inactive,inactive,inactive,inactive,inactive,inactive,inactive,inactive,inactive,inactive,inactive,inactive,–,–,–,–,–
C/C=C/C=C/CCCCCCCO,inactive,–,inactive,inactive,inactive,inactive,–,inactive,inactive,inactive,–,inactive,inactive,–,inactive,inactive,–,–,–
CCCCCCCC/C=C\CCCCCCCCCCCC(=O)O,inactive,inactive,–,inactive,inactive,inactive,inactive,inactive,inactive,inactive,–,inactive,inactive,inactive,–,inactive,inactive,inactive,–
COC(=O)c1ccc(I)cc1S(=O)(=O)NC(=O)Nc1nc(C)nc(OC)n1,inactive,–,inactive,inactive,inactive,inactive,inactive,inactive,inactive,inactive,–,inactive,–,inactive,inactive,inactive,inactive,–,–
CN(C)C(=O)CNC(=O)Cc1ccccc1,inactive,–,inactive,inactive,inactive,inactive,–,inactive,inactive,inactive,inactive,inactive,inactive,inactive,inactive,inactive,inactive,inactive,inactive
C=C(C)C(=O)OCC1CCCO1 (stereo not drawn),inactive,inactive,inactive,inactive,inactive,–,inactive,inactive,inactive,inactive,inactive,inactive,inactive,inactive,inactive,inactive,inactive,inactive,inactive
Clc1cc(Cl)cc(Cl)c1,inactive,inactive,inactive,–,–,inactive,–,inactive,inactive,inactive,inactive,–,inactive,inactive,inactive,inactive,inactive,inactive,inactive
COc1c(Br)cc(Br)c(C)c1Br,inactive,inactive,inactive,inactive,inactive,inactive,–,inactive,–,inactive,inactive,–,inactive,inactive,–,inactive,inactive,inactive,–
Nc1ccccc1O,inactive,inactive,–,inactive,inactive,28.5 µM (active),inactive,inactive,inactive,inactive,–,–,inactive,inactive,inactive,32 µM (active),inactive,–,–
